Screens (PubChem)
A selection: hits, their analogues and other compounds. The true share with any hit is near 1.3%.
EBV gp42 inh: blocks Epstein-Barr virus glycoprotein 42 binding | Fluorescence polarization binding assay, mP read-out | inhibition, % (tested at 21.74 µM) | hit rate 0.42% among 220,000; in the data active = inhibition above about 50%
Target sequence (Q1HVG2 whole entry, looked up): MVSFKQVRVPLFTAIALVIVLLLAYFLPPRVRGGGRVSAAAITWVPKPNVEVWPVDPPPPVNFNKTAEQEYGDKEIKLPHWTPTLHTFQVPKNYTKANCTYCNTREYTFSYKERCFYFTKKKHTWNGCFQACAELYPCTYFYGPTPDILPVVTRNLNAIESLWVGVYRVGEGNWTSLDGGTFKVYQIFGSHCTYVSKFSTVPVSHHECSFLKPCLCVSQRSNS
MCL1-BIM inh: inhibitors of human MCL1 binding to BIM-BH3 peptide | Q07820 | hit rate 0.68% among 320,000 | GST-MCL1 / FITC-Bim-BH3 fluorescence polarization | inhibition, % at 10.9 µM;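 active = inhibition above the mean inhibition of all tested compounds plus 3 SD, set per campaign, cut at about 40% in these data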;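 note: higher means more loss of mP so more displacement of Bim peptide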
Bcl-xL primary: inhibitors of human Bcl-xL | Q07817 | GST-Bcl-xL / FITC-Bim BH3 peptide fluorescence polarization | inhibition, % at 10.9 µM | hit rate 0.7% among 320,000 | AID 2129;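 active = inhibition above the mean of all tested compounds plus 3 SD, cutoff set per campaign, cut at about 30% in these data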;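 note: inhibitors lower millipolarization by displacing the labeled peptide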
GLD-1 RNA inh: GLD-1-TGE RNA interaction inhibition (C. elegans); Q17339; purified GLD-1 + fluorescein TGE RNA, fluorescence polarization; inhibition, % at 5.96 µM; hit rate 0.44% among 320,000; AID 2280;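 active = percent inhibition above a per-plate cutoff, the plate mean of test compounds plus 3 SD, cut at about 30% in these data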
Target sequence (Q17339 whole entry, looked up): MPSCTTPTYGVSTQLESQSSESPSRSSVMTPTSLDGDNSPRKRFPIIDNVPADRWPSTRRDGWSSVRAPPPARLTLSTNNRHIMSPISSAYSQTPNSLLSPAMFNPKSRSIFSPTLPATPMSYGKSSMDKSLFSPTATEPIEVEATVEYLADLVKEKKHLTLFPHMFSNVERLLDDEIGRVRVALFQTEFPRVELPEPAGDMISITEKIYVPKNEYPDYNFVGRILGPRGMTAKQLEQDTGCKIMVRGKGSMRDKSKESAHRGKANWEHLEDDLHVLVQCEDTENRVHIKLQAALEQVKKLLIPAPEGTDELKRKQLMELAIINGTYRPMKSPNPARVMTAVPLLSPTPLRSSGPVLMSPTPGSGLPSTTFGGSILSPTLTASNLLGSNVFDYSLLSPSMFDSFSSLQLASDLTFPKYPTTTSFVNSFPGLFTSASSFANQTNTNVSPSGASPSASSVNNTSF
MEX-5 binding: C. elegans MEX-5 TCR-2 RNA binding activity. Q9XUB2. MEX-5/FITC-TCR2 RNA binding, fluorescence polarization; stronger effect = lower value. activity score (negative = inhibition of binding), % at 10 µM. hit rate 0.38% among 300,000;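 active = inhibition past about -25% in most replicates, and total fluorescence under double the plate's negative control median, limit read from the data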
BCLXL inh confirm: counter-screen for MCL1 inhibitors: confirmation of human Bcl-xL inhibitors. shares compounds with MCL1-BIM inh. GST-Bcl-xL / FITC-Bim BH3 peptide FP binding. inhibition, % at 10.9 µM. hit rate 54% among 1,700;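 active = inhibition above a cutoff equal to the mean inhibition of all tested compounds plus 3 SD, cut at about 30% in these data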
MCL1 inh confirm: MCL1-BIM-BH3 interaction inhibition, confirmation; shares compounds with MCL1-BIM inh; GST-MCL1 / FITC-Bim-BH3 fluorescence polarization; inhibition, % at 10.9 µM; hit rate 61% among 1,700; AID 2168;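 active = inhibition above the average of all tested compounds plus 3 SD, cut at about 40% in these data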
Large screens that a line does not name were inactive (follow-up assays come after a bar, where shown).

O=C(O)c1ccccc1/C=N/NC(=O)c1cc(-c2ccco2)nc2ccccc12	EBV gp42 inh 59, MCL1-BIM inh 64 | BCLXL inh confirm 42 | MCL1 inh confirm 91
CC(C)C(NC(=O)c1ccc(F)cc1)C(=O)Nc1cccnc1 (centres undefined)	none
CN1C2C=C3C(C#N)=C(N)C(C#N)(C#N)C(c4ccc(Br)cc4)C3C1CC2 (centres undefined)	none
CSc1sccc1/C=N/O	none
O=C(NC1=C(Nc2ccc(Cl)cc2)C(=O)c2ccccc2C1=O)c1ccccc1	none
C[C@H]1C=C(C(=O)NCc2nc3ccccc3[nH]2)O[C@@H](OCCCCO)C1	none (no result: EBV gp42 inh)
CCOC(=O)c1ccc(Nc2c(OCC)c(=O)c2=O)cc1	none
CCCCCCn1c(=O)[nH]c2nc3cc(N)ccc3nc2c1=O	EBV gp42 inh 148.5, MCL1-BIM inh active, Bcl-xL primary 187.1, GLD-1 RNA inh 187.3, MEX-5 binding -48.7 | BCLXL inh confirm 171.2 | MCL1 inh confirm 197.9
Cc1ccc(N=Cc2cc(Cc3ccccc3Cl)cc([N+](=O)[O-])c2O)c(O)c1	MCL1-BIM inh 47, Bcl-xL primary 44 | BCLXL inh confirm inactive | MCL1 inh confirm 47
CC1CC(C)CN(C(=O)COC(=O)c2ccc3c(c2)OCO3)C1 (centres undefined)	MCL1-BIM inh 46 (no result: EBV gp42 inh, MEX-5 binding) | BCLXL inh confirm inactive | MCL1 inh confirm inactive
C[C@H](NS(=O)(=O)OCC(Cl)(Cl)Cl)C1CC1c1ccccc1 (some centres undefined)	MCL1-BIM inh 47 (no result: EBV gp42 inh) | BCLXL inh confirm inactive | MCL1 inh confirm 61
COc1cccc(CN2C(=O)c3cccc(N)c3C2=O)c1	EBV gp42 inh 59, MCL1-BIM inh 58, Bcl-xL primary 50, GLD-1 RNA inh 44 | BCLXL inh confirm 33 | MCL1 inh confirm 53
O=C(Cc1cccs1)Nc1nnc(Cc2ccccc2)s1	MCL1-BIM inh 54 | BCLXL inh confirm inactive | MCL1 inh confirm 44
CC1(C)Cc2c(sc3[nH]c(=S)n(Cc4ccco4)c(=O)c23)CO1	none
CC(CS(=O)(=O)c1cccc2cccnc12)N1CCCCC1 (centres undefined)	MCL1-BIM inh 65, Bcl-xL primary 62, GLD-1 RNA inh 40 | BCLXL inh confirm 33 | MCL1 inh confirm 42
O=C1/C(=C2\C(=O)N(Cc3ccc(F)cc3)c3ccccc32)SC(=S)N1CCS(=O)(=O)O	MCL1-BIM inh 43 (no result: EBV gp42 inh) | BCLXL inh confirm inactive | MCL1 inh confirm inactive
O=C(c1ccco1)N1CCN(Cc2cc(=O)c(OCc3ccc([N+](=O)[O-])cc3)co2)CC1	none (no result: EBV gp42 inh)
Fc1ccc(-n2nnc(-c3ccccc3Br)n2)cc1	MCL1-BIM inh active (no result: EBV gp42 inh) | BCLXL inh confirm inactive | MCL1 inh confirm inactive
CC1CCCC(C)N1C(=O)COC(=O)c1ccc2c(c1)OCO2 (centres undefined)	none
Cc1c(NS(=O)(=O)c2cc(C(=O)NCCN(C)C)ccc2Cl)c(=O)n(-c2ccccc2)n1C	MCL1-BIM inh 75 (no result: EBV gp42 inh) | BCLXL inh confirm inactive | MCL1 inh confirm inactive
CCCCC1OC23CCCCC2C(C#N)(C#N)C1(C#N)C(=N)O3 (centres undefined)	MCL1-BIM inh 127, Bcl-xL primary 103, GLD-1 RNA inh 83 | BCLXL inh confirm inactive | MCL1 inh confirm inactive
Clc1ccc(-c2cn3nc4c(nc3n2)CCCC4)cc1	MCL1-BIM inh 106, Bcl-xL primary 104, GLD-1 RNA inh 81 | BCLXL inh confirm 77 | MCL1 inh confirm 89
COc1ccc([N+](=O)[O-])cc1NC(=O)c1cn(-c2ccc(Cl)cc2)c(=O)c2ccccc12	none
COCCCNC(=O)CSc1ccsc1[N+](=O)[O-]	none
COc1ccc(Cc2nnc(NC(=O)Cc3cccs3)s2)cc1OC	EBV gp42 inh 68, MCL1-BIM inh 73 | BCLXL inh confirm inactive | MCL1 inh confirm 80
CSc1ccccc1-c1nnc(-c2ccc(Cl)c(Cl)c2)o1	MCL1-BIM inh 43 | BCLXL inh confirm inactive | MCL1 inh confirm inactive
O=C(Nc1ccc(Cl)c(Cl)c1)c1ccccc1	none (no result: EBV gp42 inh, MEX-5 binding)
O=C(O)c1ccc(N=Nc2c(O)ccc3ncccc23)cc1	MCL1-BIM inh 51 (no result: EBV gp42 inh) | BCLXL inh confirm 40 | MCL1 inh confirm 59
O=C(N/N=C/c1ccc(O)cc1O)c1ccncc1	none (no result: EBV gp42 inh)
O=[N+]([O-])c1ccc(/C=N/n2cnc3ccccc32)s1	MCL1-BIM inh 72, Bcl-xL primary 52, MEX-5 binding -41 | BCLXL inh confirm 71 | MCL1 inh confirm 76
COc1cc2cc(CN(Cc3nnnn3Cc3ccco3)C3CCCCC3)c(=O)[nH]c2cc1OC	MCL1-BIM inh 60, Bcl-xL primary 47 | BCLXL inh confirm inactive | MCL1 inh confirm inactive
O=C1c2cccc3c([N+](=O)[O-])ccc(c23)C(=O)N1c1ccc(Cl)cn1	EBV gp42 inh 80, MCL1-BIM inh 139, Bcl-xL primary 120, GLD-1 RNA inh 103 | BCLXL inh confirm 82 | MCL1 inh confirm 105
COc1ccc(C(=O)C[n+]2cc(Br)cc3ccccc32)cc1[N+](=O)[O-]	MCL1-BIM inh 74.8, Bcl-xL primary 54.0 (no result: EBV gp42 inh) | BCLXL inh confirm inactive | MCL1 inh confirm inactive
CC(=O)c1ccc2c(c1)C1C=CCC1C(c1ccc(S(=O)(=O)N3CCOCC3)cc1)N2 (centres undefined)	none (no result: MEX-5 binding)
CC(=O)NC1=NN(C(C)=O)C(c2ccco2)S1 (centres undefined)	none
COc1ccc(OCCCn2cc(/C=C3/C(=N)N4C=C(C)SC4=NC3=O)c3ccccc32)cc1	none
CN1CCN(S(=O)(=O)c2ccc(C#N)cc2)C(c2ccccc2)C1 (centres undefined)	none (no result: EBV gp42 inh, MEX-5 binding)
COc1cc(OC)c(/C=N/NC(=O)c2ccncc2)c(OC)c1	none (no result: EBV gp42 inh)
N#CCCN(CCC#N)C(=O)C1c2ccccc2Oc2ccccc21	MCL1-BIM inh active, Bcl-xL primary active, GLD-1 RNA inh active, MEX-5 binding inconclusive (no result: EBV gp42 inh) | BCLXL inh confirm inactive | MCL1 inh confirm inactive
CCOC(=O)c1cc2c(=O)n3ccccc3nc2n(Cc2ccco2)c1=NC(=O)c1ccc(OC)cc1	MCL1-BIM inh 41.2 | BCLXL inh confirm inactive | MCL1 inh confirm inactive
CC(=O)Nc1cccc(/C(C)=N/N2C(C)CCCC2C)c1 (centres undefined)	none (no result: EBV gp42 inh)
O=C(Nc1nn[nH]n1)C12CC3CC(CC(C3)C1)C2	none
Cc1cc(=O)oc2c(CN3CCC(C)CC3)c(O)c(Cl)cc12	EBV gp42 inh 71.9, MCL1-BIM inh 141.6, Bcl-xL primary 104.7, GLD-1 RNA inh 119.5, MEX-5 binding -39.9 | BCLXL inh confirm 79.5 | MCL1 inh confirm 113.3
COc1ccc2nc3ccccc3nc2c1NC(=O)c1ccc(Cl)cc1	MCL1-BIM inh 104.5, Bcl-xL primary 49.5, MEX-5 binding -31.2 | BCLXL inh confirm 81.5 | MCL1 inh confirm 105.0
O=C(CCCN1C(=O)/C(=C/c2ccco2)SC1=S)Nc1ccccc1C(=O)O	MCL1-BIM inh 83, Bcl-xL primary 40 | BCLXL inh confirm 39 | MCL1 inh confirm 73
